Compound activity deposited in PubChem BioAssay by The Scripps Research Institute Molecular Screening Center.
pPAFAH inh = inhibitors of human plasma PAF acetylhydrolase (pPAFAH) | Q13093 | recombinant pPAFAH, FP-rhodamine probe fluorescence polarization | inhibition, % at 3.39 µM | 330,000 compounds, 1.5% hits;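 active = inhibition above the mean inhibition across the screen plus 3 SD, cut at about 25% in these data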;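 note: inhibitors block binding of the rhodamine activity-based probe so polarization drops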
PAFAH1B3 FP inh = inhibitors of human PAFAH1B3; recombinant PAFAH1B3, FP-rhodamine probe, fluorescence polarization; AID 492972; Q15102; inhibition, % at 3.39 µM; 340,000 compounds, 0.28% hits;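 active = inhibition above the screen-wide average of all tested compounds plus 3 SD, cut at about 25% in these data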
PAFAH1B2 inh = inhibitors of human PAFAH1B2; P68402; recombinant PAFAH1B2, FP-rhodamine activity probe, fluorescence polarization; inhibition, % at 3.39 µM; 340,000 compounds, 1.2% hits; AID 492953;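 active = inhibition above the mean of all tested compounds plus 3 SD, cut at about 24% in these data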
Target sequence (P68402 whole entry, looked up): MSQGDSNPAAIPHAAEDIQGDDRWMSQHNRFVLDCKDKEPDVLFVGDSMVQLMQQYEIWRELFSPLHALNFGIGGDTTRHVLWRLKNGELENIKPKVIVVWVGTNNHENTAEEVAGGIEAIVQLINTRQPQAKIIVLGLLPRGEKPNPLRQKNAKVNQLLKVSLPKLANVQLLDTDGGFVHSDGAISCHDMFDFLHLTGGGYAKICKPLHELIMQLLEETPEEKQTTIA
LYPLA1 inh = blocks human lysophospholipase 1, a PME1 counter-screen; O75608; recombinant LYPLA1, FP-Rh probe fluorescence polarization; inhibition, % at 5.9 µM; 320,000 compounds, 0.16% hits;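 active = inhibition above the mean of all tested compounds plus 3 SD, set per campaign, cut at about 14% in these data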;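 note: inhibitors block serine hydrolase probe labeling of LYPLA1 so polarization falls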
Target sequence (O75608 whole entry, looked up): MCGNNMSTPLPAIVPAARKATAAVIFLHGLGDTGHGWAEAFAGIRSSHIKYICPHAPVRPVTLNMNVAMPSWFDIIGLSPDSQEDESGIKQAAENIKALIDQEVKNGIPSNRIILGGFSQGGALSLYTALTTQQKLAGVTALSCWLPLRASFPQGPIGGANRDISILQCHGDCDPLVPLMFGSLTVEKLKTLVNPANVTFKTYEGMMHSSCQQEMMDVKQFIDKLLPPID
LYPLA2 counter = blocks human lysophospholipase 2, a PME1 counter-screen. 320,000 compounds, 0.38% hits. recombinant LYPLA2, FP-Rh probe fluorescence polarization. inhibition, % at 5.9 µM. O95372;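 active = inhibition above the screen-wide mean plus 3 SD, limit set per campaign, cut at about 26% in these data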
PAFAH2 inh = PAFAH2 (human) inhibition | 340,000 compounds, 0.99% hits | inhibition, % at 3.39 µM | recombinant PAFAH2, FP-rhodamine activity probe, fluorescence polarization | Q99487;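 active = inhibition above the mean over all tested compounds plus 3 SD, cut at about 30% in these data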;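 note: inhibitors block probe labeling of enzyme so polarization drops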
LYPLA2 confirm = LYPLA2 (human) inhibition, confirmation counter-screen; shares compounds with LYPLA2 counter; recombinant LYPLA2, FP-Rh probe fluorescence polarization; AID 2232; 1,100 compounds, 72% hits; inhibition, % at 5.9 µM;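 active = mean inhibition across replicates above the hit cutoff set in the primary screen, cut at about 26% in these data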;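 note: blocked labeling of the enzyme by serine hydrolase FP-Rh probe lowers polarization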
LYPLA2 gel ABPP = inhibitors of human LYPLA2 | shares compounds with LYPLA2 counter | rhLYPLA2 in mouse brain proteome, gel ABPP FP-Rh | inhibition, % at 20 µM | 150 compounds, 30% hits;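 active = inhibition of LYPLA2 enzyme probe labeling above about 50%, limit read from the data; inactive = inhibition below that limit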;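 note: loss of FP-Rh probe labeling of the LYPLA2 gel band measured as band density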
A number is an active result; i = inactive; nt = no result given. Hits are enriched below; roughly 2.9% of the tested compounds scored in any of these assays.

SMILES	pPAFAH inh	PAFAH1B3 FP inh	PAFAH1B2 inh	LYPLA1 inh	LYPLA2 counter	PAFAH2 inh	LYPLA2 confirm	others
COc1ccc(OC)c(-c2cc(C(=O)Nc3c(C)nn(Cc4ccccc4)c3C)no2)c1	i	i	i	i	60.7	i	66.1	LYPLA2 gel ABPP=64.0
O=C(NC1CCCC1)c1ccc2nc[nH]c2c1	i	i	i	i	i	i	nt
Cc1ccc(C(=O)Nc2ccc(N3CCN(C(=O)c4cccs4)CC3)cc2)c(Cl)c1	i	i	i	i	47	i	46
O=[N+]([O-])c1ccc(Sc2ccc(Cl)c(Cl)c2)nc1	i	i	i	i	39.5	i	31.0
COc1cc(OC)c(NC(=O)Nc2ccc(OC)c(OC)c2)cc1Cl	i	i	i	i	i	i	nt
COc1ccccc1N1CCN(C(=O)CN2C(=O)C3CCCCC3C2=O)CC1 (stereo unspecified)	i	i	i	i	i	i	nt
C=CCN1C(=O)C(CC(=O)O)SC1=Nc1cccc([N+](=O)[O-])c1 (stereo unspecified)	i	i	i	i	i	i	nt
Cc1cc(N2CCN(c3ccc(C(F)(F)F)cc3[N+](=O)[O-])CC2)c2ccccc2n1	i	i	i	i	29	i	26
Nc1nc(SCC(=O)c2cccs2)n[nH]1	i	i	i	i	i	i	nt
NC(=O)c1ccc(Oc2ccc3c(c2)CCC3)c([N+](=O)[O-])c1	i	i	i	i	30	i	29
C=C(C)CN(Cc1ccccc1)C(=S)Nc1ccccc1	i	i	i	i	i	i	nt
O=C(CCC(=O)N1CCN(c2ccc(C(F)(F)F)cn2)CC1)c1cccs1	i	i	i	i	32.1	i	i
Cn1c(C(=O)NN)cc2cc(OCc3ccccc3)ccc21	i	nt	nt	i	i	nt	nt
Cc1cnc(C(=O)N2CCCC(N3CCN(c4cccc(C(F)(F)F)c4)CC3)C2)cn1 (stereo unspecified)	i	i	i	i	26	i	i
c1ccc2[nH]c(CN3CCCCC3)nc2c1	i	i	i	i	i	i	nt
COc1ccc2[nH]c(C(=O)O)c(CCN3C(=O)c4ccc(C(=O)O)cc4C3=O)c2c1	i	i	i	i	i	i	nt
CC(NC(=O)COC(=O)c1cc2ccccc2cc1O)c1ccccc1 (stereo unspecified)	nt	i	i	nt	nt	i	nt
O=C(CN1C(=O)NC2(CCCc3ccccc32)C1=O)NC1CCCCC1 (stereo unspecified)	i	i	i	i	i	i	nt
CC(C(=O)N1CCc2ccccc2C1)N(c1ccccc1)S(C)(=O)=O (stereo unspecified)	i	i	i	i	i	i	nt
Cc1ccccc1OCC(O)CN1CCN(CCN2C(=O)c3cccc4cccc(c34)C2=O)CC1 (stereo unspecified)	i	i	i	i	39.2	i	47.8
CC(C)CN(CC(C)C)C(=O)Nc1cccc([N+](=O)[O-])c1	i	i	i	i	i	i	nt
CCC(=O)N/N=C/c1ccc(-c2ccc(Cl)cc2)o1	i	i	i	i	i	i	nt
Cc1cc(/C(N)=N/OC(=O)Nc2ccc(Cl)cc2)no1	i	nt	nt	i	i	nt	nt
CC(=O)c1ccc(OCC(O)CN2CCN(CCN3C(=O)c4cccc5cccc(c45)C3=O)CC2)cc1 (stereo unspecified)	i	i	i	i	52.7	i	59.1	LYPLA2 gel ABPP=i
CCC1CCCCN1CCCNC(=O)c1csc2c1CCCCC2 (stereo unspecified)	i	i	i	i	i	i	nt
CC(=O)Nc1cccc(C(=O)OC(C)C(=O)N2CCc3ccccc32)c1 (stereo unspecified)	i	i	i	i	28	i	28
